Hits are enriched below; roughly 10% of the tested compounds scored in any of these assays.
NIH3T3 tox = cytotoxic compounds in NIH 3T3 cells | NIH 3T3 viability, CellTiter-Glo ATP luminescence, 48-72 h | Potency, µM (titrated, usually from 96.7 µM), without a hit: top-dose activity change, negative = cytotoxicity, most hits filed as inhibitors | 94,000 tested, 4.3% active; note: % is set by controls: 0 for no effect and ±100 for the full control effect; nearly all actives have a fitted effect of over 55% in size
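Cells were seeded at 400 per well, treated with pin-transferred compound, and kept 48 or 72 hr at 37 °C before CellTiter-Glo addition and luminescence imaging of cellular ATP.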
Luciferase inh = Photinus pyralis luciferase inhibition; 76,000 tested, 2.5% active; purified P. pyralis luciferase, luminescence, biochemical; Potency, µM (top dose mostly 115 µM), usual class: inhibitors; AID 1347043; P08659; note: % is set by controls: 0 for no effect and ±100 for the full control effect; nearly all actives have a fitted effect of over 65% in size
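Inhibitors were tested against purified firefly luciferase in a biochemical, low-substrate format (both substrates at 10uM) and luminescence measured with a CCD imager.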
GPT2 inhibitor = inhibitors of human GPT2 alanine aminotransferase; Q8TD30; Recombinant GPT2, coupled pyruvate oxidase/HRP Amplex Red fluorescence; Potency, µM (highest dose often 57.7 µM), for inactives: top-dose activity change, negative = inhibition, hits mostly inhibitors; 100,000 tested, 0.25% active; note: % is set by controls: 0 for no effect and ±100 for the full control effect; nearly all actives have a fitted effect of over 60% in size
Target sequence (Q8TD30 whole entry, looked up): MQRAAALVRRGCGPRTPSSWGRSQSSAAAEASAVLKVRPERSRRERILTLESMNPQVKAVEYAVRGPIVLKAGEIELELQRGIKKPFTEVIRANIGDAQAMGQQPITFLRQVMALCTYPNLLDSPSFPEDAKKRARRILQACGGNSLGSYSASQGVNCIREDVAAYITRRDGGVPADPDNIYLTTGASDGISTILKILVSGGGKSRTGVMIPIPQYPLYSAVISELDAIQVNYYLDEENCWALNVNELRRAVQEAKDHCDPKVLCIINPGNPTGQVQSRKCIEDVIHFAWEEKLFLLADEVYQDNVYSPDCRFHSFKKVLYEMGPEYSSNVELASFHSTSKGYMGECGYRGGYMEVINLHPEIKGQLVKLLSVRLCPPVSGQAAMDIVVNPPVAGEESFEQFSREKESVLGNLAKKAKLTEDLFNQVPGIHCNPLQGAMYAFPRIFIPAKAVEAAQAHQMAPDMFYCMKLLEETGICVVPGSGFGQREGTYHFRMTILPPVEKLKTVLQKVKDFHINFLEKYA
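Fluorescence read-out: pyruvate from GPT2 turnover coupled to pyruvate oxidase, HRP and Amplex Red (0.2mM ThPP, 0.2U/mL PO and HRP, 50uM Amplex final). Substrates 250uM a-KG, 2mM L-alanine; enzyme 10ng/uL; 30 min RT.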
HEK cytotox = HEK 293 cell cytotoxicity | AID 1345083 | Potency, µM (doses to about 115 µM), for inactives: at the top dose activity change, negative = cytotoxicity, usual class: inhibitors | 94,000 tested, 6.6% active | HEK 293 viability, ATP luminescence (CellTiter-Glo), 48-72 h; note: % is set by controls: 0 for no effect and ±100 for the full control effect; nearly all actives have a fitted effect of over 60% in size
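Cells seeded first (HEK 293, 250 cells/well), then compound added by pintool. Incubation ran 48 or 72 hr at 37 degree Celsius. CellTiter-Glo was added and luminescence imaged after 10 min at room temperature.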
hNpr1 antagonist = blocks ANP-stimulated signaling of human Npr1 receptor | HEK293 hNpr1 GloSensor cGMP, ANP-stimulated luminescence | Potency, µM (highest dose often 46.3 µM), without a hit: at the top dose activity change, negative = inhibition, usual class: inhibitors | 76,000 tested, 1.6% active | P16066; calls by dose curve; note: % is set by controls: 0 for no effect and ±100 for the full control effect; nearly all actives have a fitted effect of over 60% in size
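HEK293 cells stably expressing human Npr1 and cGMP GloSensor pGS-40F, loaded 2 h with 2% GloSensor reagent, given compound 30 min at room temperature. Luminescence read before and 20 min after 0.1 nM hNppA.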
Npr1 antag conf = confirmation of human Npr1 natriuretic peptide receptor antagonists. shares compounds with hNpr1 antagonist. HEK293 hNpr1 cGMP GloSensor luminescence, ANP-stimulated. Potency, µM (highest dose often 57.6 µM), for the others: top-dose activity change, negative = inhibition, usual class: inhibitors. 1,400 tested, 76% active; calls by dose curve; note: nearly all actives have a fitted effect of over 70% in size
Npr2 selectivity = selectivity test of Npr1 antagonists against human Npr2 | shares compounds with hNpr1 antagonist | HEK293 hNpr2 GloSensor cGMP luminescence, CNP-stimulated | 1,400 tested, 67% active | Potency, µM (titrated, usually from 57.6 µM), for inactives: top-dose activity change, negative = inhibition, hits mostly inhibitors; calls by dose curve; note: nearly all actives have a fitted effect of over 70% in size
FLuc inh counter = FLuc enzyme inhibition, Npr1 counter-screen | shares compounds with hNpr1 antagonist | purified FLuc enzyme, luminescence, Km substrate | Potency, µM (highest dose often 57.6 µM), inactives show at the highest dose activity change, negative = inhibition, hits mostly inhibitors | 1,400 tested, 0.7% active | AID 1347047; note: 0% is about no effect
GloSensor ctrl = counter-screen for Npr1 antagonists: GloSensor control cell line; shares compounds with hNpr1 antagonist; HEK293 GloSensor cGMP, SNP-stimulated, luminescence; Potency, µM (highest dose often 57.6 µM), for the others: at the top dose activity change, negative = inhibition, actives largely listed as inhibitors; 1,400 tested, 69% active; AID 1347051; calls by dose curve; note: % is set by controls: 0 for no effect and ±100 for the full control effect; nearly all actives have a fitted effect of over 70% in size
* = called active by the depositor; i = inactive; ? = inconclusive; . = not tested or not shown; ! = not confirmed by another sample; [ ] = dose if it differs, or a comment. Unless noted, calls come from the whole dose curve; as a rule, active = well fitted curve in the direction sought with a large enough effect; inconclusive = small, poorly fitted or top-dose-only effect, or another doubt; inactive = no such curve, though single readings can be large; an effect the other way counts as inactive or inconclusive. Potency is the fitted concentration of half-maximal effect.

SMILES | NIH3T3 tox | Luciferase inh | GPT2 inhibitor | HEK cytotox | hNpr1 antagonist | Npr1 antag conf | Npr2 selectivity | FLuc inh counter | GloSensor ctrl
O=C(NCCCc1ccccc1)c1cc(-c2ccsc2)c2nncn2n1 | -38% | . | -5% | ? | . | . | . | . | .
O=C(c1cccc(F)c1)N1CCN(c2cc(-c3ccc(Cl)cc3)[nH]n2)CC1 | ? | i | -1% | ? | ? | 24µM* | ? | -5% | ?
COc1ccccc1-c1[nH]nc2ncc(C(=O)NCC3CC3)nc12 | ? | i | i | ? | ? | ? | 25µM* | 0%[86.2 µM] | 3%[86.2 µM]
CC(=O)N1CCC(c2nnc3n2C(C(=O)NCc2ccccc2Cl)CC3)CC1 (stereo unspecified) | -4% | . | i | 0% | . | . | . | . | .
CCN(Cc1noc(C)n1)C(=O)c1coc(COc2ccc3c(c2)OCO3)n1 | -23% | i | ? | -28% | 4% | . | . | . | .
CN(Cc1cccnc1)Cc1nc(C2(O)CCN(Cc3ccc(C(F)(F)F)cc3)CC2)cs1 | -46% | i | i | -58% | 1µM* | 0.86µM* | 1.7µM* | 0% | 0.86µM*
O=C(Cc1ccc(F)cc1)N1CCN(C(=O)c2nnn3c2COC(c2ccc(Cl)cc2)C3)CC1 (stereo unspecified) | -25% | i | -1% | ? | 13µM* | 24µM* | ? | -1% | 22µM*
COc1cccc(-c2noc(CC3CCN(C(=O)c4ccc(C(C)C)cc4)CC3)n2)c1 | ? | i | 0% | 35µM* | 10µM* | 14µM* | 17µM* | -5% | 14µM*
CN1CCN(Cc2nc(C3(O)CCN(Cc4ccccc4F)CC3)cs2)CC1 | ? | i | -25%[88.5 µM] | ? | 2%[70.6 µM] | . | . | . | .
Cc1nn2c(c1-c1cccnc1N1CCOCC1)N(CC1CCOCC1)CCC2 | 35µM* | i | -4%[88.5 µM] | ? | ? | ? | ? | 5%[86.2 µM] | ?
Cc1ccc(C)c(C(=O)N2CCC(Oc3nccnc3N(C)C)C2)c1 (stereo unspecified) | -5% | ? | 3% | ? | -10% | . | . | . | .
CSCc1nc(CNc2nc(C3CCCC3)nc3c2cnn3C)cs1 | ? | i | i[11.5 µM] | 25µM* | 8.9µM* | 15µM* | 19µM* | 0% | 12µM*
Cc1c(C(C)NC(=O)c2cc(CC(C)C)nn2C)cnn1-c1ccccc1 (stereo unspecified) | -42% | i | 0% | -81% | 0.28µM* | 0.43µM* | 0.48µM* | 0% | 0.43µM*
COc1cc(-c2cc(C)c3c(OC)ccc(OC)c3n2)cc2c1OCCNC2 | 20µM* | i | i | ? | ? | ? | ? | -1% | 2%
Cc1ccc(-c2noc(-c3nc(C4CC4)no3)n2)cc1 | 3% | i | i | -3% | 1% | . | . | . | .
CCCNC(=O)CCc1ccc2c(c1)CN(C(=O)NCC)CCO2 | -12% | i | i | 1% | 2% | . | . | . | .
Cc1cc(C(=O)N2CCC3(CC2)CC(N(Cc2ccc(F)cc2)C2CC2)CCO3)n(C)n1 (stereo unspecified) | ? | i | i | ? | ? | 27µM* | ? | 0% | 27µM*
c1ccc(-n2cc(CN3CCC(Oc4ccncc4)CC3)nn2)cc1 | ? | i | i | ? | ? | ? | ? | 1% | ?
COC(=O)CNC(=O)C1CCCN(c2nccc(Nc3ccc(OC)cc3)n2)C1 (stereo unspecified) | ? | . | 2% | ? | . | . | . | . | .
O=C(c1cc2c(s1)CN(C1CCCC1)C2)N1CCCCCC1 | ? | i | i | ? | 0% | . | . | . | .
COc1ccc(CNC(=O)c2ccc(Cn3ccn4nc5c(c4c3=O)CCCC5)cc2)cc1OC | ? | i | i | 22µM* | 11µM* | 27µM* | 24µM* | 0% | 24µM*
CC(C)(C)c1ccc(C(=O)N2CCC(c3n[nH]c(=O)n3Cc3ccc(F)cc3)CC2)cc1 | ? | i | i | ? | 11µM* | 24µM* | 22µM* | 2% | 22µM*
CCCCCC(=O)N1C[C@@H](C(=O)OCC)[C@@H]2Oc3c(C)cccc3[C@@H]21 | ? | . | . | -31% | . | . | . | . | .
O=c1[nH]c(C2CCN(Cc3cccc(-c4cccs4)c3)CC2)nc2ccc(F)cc12 | 28µM* | i | 0% | 22µM*! | ? | -27% | ? | 1% | ?
Cc1noc(C2CC3(CCN(C(=O)C4(c5ccccc5)CC4)CC3)CN2C)n1 (stereo unspecified) | -4% | . | -3% | i | . | . | . | . | .
SMILES | NIH3T3 tox | Luciferase inh | GPT2 inhibitor | HEK cytotox | hNpr1 antagonist | Npr1 antag conf | Npr2 selectivity | FLuc inh counter | GloSensor ctrl
Cc1ccc(NC(=O)CN2C(=O)NC3(CCS(=O)(=O)CC3)C2=O)cc1C | i | i | -5% | 17% | 2% | . | . | . | .
O=C(Cc1c[nH]c2ncc(-c3ccccc3C(F)(F)F)cc12)N1CCOCC1 | ? | i | -6%[88.5 µM] | ? | 2µM* | 4.4µM* | 8.9µM* | 1%[86.2 µM] | 4µM*
O=C(c1cc(F)ccc1F)N1CCC(Cc2nc(-c3ccc(F)cc3)no2)CC1 | ? | i | i | ? | 3.2µM* | 3.1µM* | 4.8µM* | 4% | 3.1µM*
Cc1ccc(OCC(=O)N2CC(Oc3ccc(-c4nc(-c5ccccc5)no4)cc3)C2)cc1 | 1% | ? | i | 22% | 1% | . | . | . | .
COCCCn1c(=O)c(C(=O)NCCc2ccc(OC)cc2)nc2cccnc21 | 1% | . | 3% | -3% | . | . | . | . | .
OC[C@@H]1CN(Cc2ccoc2)C[C@H]1c1nc(-c2ccncc2)no1 | -18% | ? | 1% | ? | 2% | . | . | . | .
